This is a sample that favours compounds with a hit; in the whole collection about 10% have one here.
ALDH1A1 inh: blocks purified human ALDH1A1 activity. Potency, µM (top dose mostly 75.3 µM), inactives show top-dose activity, negative = inhibition, most hits filed as inhibitors. 220,000 tested, 7.3% active. AID 1030. Purified ALDH1A1, NADH fluorescence, propionaldehyde substrate. P00352;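 note: potency is the fitted concentration of half-maximal effect; plate controls were no enzyme wells and a reference inhibitor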
Target sequence (P00352 whole entry, looked up): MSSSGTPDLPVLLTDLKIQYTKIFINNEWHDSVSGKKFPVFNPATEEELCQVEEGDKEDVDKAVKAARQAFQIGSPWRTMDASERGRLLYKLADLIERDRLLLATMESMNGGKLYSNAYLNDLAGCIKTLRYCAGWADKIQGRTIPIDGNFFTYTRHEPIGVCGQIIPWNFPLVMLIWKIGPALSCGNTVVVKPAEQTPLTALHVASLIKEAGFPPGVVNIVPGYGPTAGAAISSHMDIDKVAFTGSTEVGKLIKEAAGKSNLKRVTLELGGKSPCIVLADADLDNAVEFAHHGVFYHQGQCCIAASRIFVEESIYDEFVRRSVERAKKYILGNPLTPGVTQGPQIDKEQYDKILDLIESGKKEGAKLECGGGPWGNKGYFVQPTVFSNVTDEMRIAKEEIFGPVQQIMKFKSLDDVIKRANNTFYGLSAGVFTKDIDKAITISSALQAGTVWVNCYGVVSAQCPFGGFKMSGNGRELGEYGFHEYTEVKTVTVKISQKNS
HPGD block: inhibitors of human 15-hydroxyprostaglandin dehydrogenase (HPGD) | P15428 | purified HPGD, NADH fluorescence kinetic, PGE2 substrate | Potency, µM, without a hit: at the highest dose activity change, negative = inhibition, most hits filed as inhibitors | 150,000 tested, 4.3% active; note: potency is the fitted concentration of half-maximal effect
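20 nM HPGD preincubated 15 min at room temperature with compound in 50 mM Tris-HCl pH 8, 0.01% Tween 20. Started with 1 mM NAD+ and 30 uM prostaglandin E2; NADH fluorescence (360/450 nm) read 5 times over 30-s intervals, last minus first.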
ALOX12 inhib: 12-hLO (ALOX12) enzyme inhibition. P18054. purified 12-hLO, xylenol orange hydroperoxide absorbance. Potency, µM (highest dose often 57.1 µM), for the others: top-dose activity change, negative = inhibition, usual class: inhibitors. 150,000 tested, 0.12% active. AID 1452; active = well fitted inhibition curve with a large enough effect; inconclusive = small, poorly fitted or top-dose-only effect; note: potency is the fitted concentration of half-maximal effect; nearly all actives have a fitted effect of over 55% in size
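Hydroperoxide formation by human 12-lipoxygenase from 40 uM arachidonic acid was followed colorimetrically via ferric-xylenol orange complex, using the 573/405 nm absorbance ratio. Enzyme concentration was 150 nM, with 30 min reaction at room temperature.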
LMNA splice mod: LMNA splicing modulation. 200,000 tested, 0.01% active. Potency, µM (top dose mostly 46.1 µM), for the others: at the highest dose ratio change, negative = inhibition, most hits filed as inhibitors. HeLa LMNA splicing GFP/RFP minigene ratio, 48 h; active = well fitted inhibition curve with a large enough effect in the signal ratio, with a control signal flat, not every such curve was filed as active; inconclusive = small, poorly fitted or top-dose-only effect, or effect the other way, or a change in a side signal; the % refers to the signal ratio; note: potency is the fitted concentration of half-maximal effect
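S3 HeLa cells stably expressing lamin A-EGFP splicing minigene plus DsRed2, 600 cells/well, 48 h compound exposure at 37C. Laser-scanning cytometry; analysed as GFP (500-530 nm)/RFP (575-640 nm) total intensity ratio; 0.5% DMSO vehicle.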
PNC inhibitor: perinucleolar compartment assembly inhibition; activity change (PNC), negative = inhibition, % at 10 µM; PC3M PTB-GFP, PNC prevalence imaging, 16 h; stronger effect = lower value; AID 2417; 140,000 tested, 3.1% active;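 active = readout at or below -70, meaning at least 70% loss of cells showing the perinucleolar compartment, a nuclear body marking cancer cells; inconclusive = readout between -30 and a set limit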;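 note: plate controls were DMSO wells for no effect and camptothecin positive control wells for full effect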
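PC3M cells stably expressing PTB-GFP, 750–1000 cells/well, treated 16 h at 37 °C with compound (23 nl of library stock), in duplicate. After paraformaldehyde fixation and Hoechst stain, imaged at 20x; PNC prevalence scored by image analysis.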
Numbers without * were called inactive; ? = inconclusive; . = no result shown; [ ] = dose if it differs, or a comment. Unless noted, calls come from the whole dose curve; as a rule, active = well fitted inhibition curve with a large enough effect (not every such curve was filed as active); inconclusive = small, poorly fitted or top-dose-only effect, or another doubt; inactive = no such curve, though single readings can be large or run the other way. Unless noted, % is set by controls: 0 for no effect and ±100 for the full control effect.

SMILES | ALDH1A1 inh | HPGD block | ALOX12 inhib | LMNA splice mod | PNC inhibitor
O=C(Cn1c2ccccc2c(=O)c2ccccc21)N/N=C/c1ccc(N2CCCC2)c([N+](=O)[O-])c1 | ? | ? | 1% | -13% | ?
O=C1CCC[C@@H]2CC(NCc3ccc(Cl)c(Cl)c3)C[C@@H]3CCN1[C@H]23 (stereo partly specified) | 6% | -7% | -4%[0.00818 µM] | . | .
Cc1cc2cc(CNC(=O)NC3CCCCC3)ccc2n1C | -2% | 28µM* | -5% | -17% | -11
O=C(NCc1nc2ccccc2[nH]1)c1cccs1 | 3% | -6% | 3% | -1% | -87*
FC(F)(F)c1ccccc1Cl | -21% | -4% | -4% | . | .
COc1ccccc1NC(=O)NCc1cccn1Cc1ccccc1 | . | . | . | 3%[46 µM] | .
COc1ccc(C(C)=O)cc1CSc1nnc(Nc2ccc(C)cc2)s1 | ? | ? | -4% | ? | -113*
Cc1ccc(S(=O)(=O)NCCOCCNS(=O)(=O)c2ccc(C)cc2)cc1 | 13µM* | 7% | -9% | -10% | -16
COc1ccccc1C(=O)NNC(=O)c1ccccc1[N+](=O)[O-] | 12% | -3% | -1% | -13% | ?
CN(c1ccccc1)c1ncnc2c1cnn2C | . | . | . | 2%[46 µM] | .
NC(=S)N=Nc1c(O)n(Cc2ccc(Br)cc2)c2ccccc12 | 3.5µM* | -5% | 2% | ? | -16
CCCCCCCCN[C@@H](C)[C@H](O)c1ccc(SC(C)C)cc1 | -9%[20.9 µM] | -8% | 0%[25.6 µM] | ? | .
COc1ccc(C)cc1Nc1cc(C)nc(C)n1 | . | . | . | -11%[46 µM] | .
O=C(c1ccco1)N(CCC(c1ccccc1)c1ccco1)Cc1ccccc1 (stereo unspecified) | 8.9µM* | -20% | -3% | -8% | -20
O=S1(=O)N=C(Nc2nncs2)c2ccccc21 | ? | 28µM* | -6% | 0% | 22
O=[N+]([O-])/C(=C\Nc1ccccc1Cl)S(=O)(=O)c1ccccc1 | -99% | 32µM* | -16% | ? | -25
C[C@@H]1O[C@H](O[C@@H]2[C@H](C)O[C@H](O[C@@H]3[C@H](C)O[C@H](O[C@H]4CC[C@]5(C)[C@@H](CC[C@@H]6[C@H]5C[C@@H](O)[C@]5(C)[C@@H](C7=CC(=O)OC7)CC[C@]65O)C4)C[C@@H]3O)C[C@@H]2O)C[C@H](O)[C@@H]1O | 13%[20.9 µM] | -4% | -1%[25.6 µM] | ? | .
FC(F)(F)c1cc(CN2CCC3(CCNCC3)CC2)cc(C(F)(F)F)c1 | -6% | -8% | 3% | . | .
C/C=C\C1=C(CO)C(=O)[C@@H]2OC2C1=O (stereo partly specified) | 0.71µM* | . | . | . | .
O=C(NCCS(=O)(=O)N1CCN(c2ccccc2F)CC1)C(c1ccccc1)c1ccccc1 | . | . | . | 4%[46 µM] | .
NNc1nc(-c2ccccc2Cl)nc2sc3c(c12)CCCC3 | ? | 13µM* | -4% | ? | 0
CCOc1ccc(N2C(=O)CC(N3CCc4ccccc43)C2=O)cc1 (stereo unspecified) | -7% | -9% | 7% | 2% | 13
COC(=O)c1cc(Cl)c(NC(=O)/C=C/c2ccc(OC)cc2)cc1OC | ? | ? | 0% | -6% | -113*
CC(C)Cc1nnc(NS(=O)(=O)Cc2ccccc2)s1 | 13µM* | 20µM* | 3% | 1% | ?
Cc1cc(C)nc(-n2nc(C)c3c2NC(=O)CC3c2ccccc2OC(C)C)n1 (stereo unspecified) | . | . | . | 13%[46 µM] | .
SMILES | ALDH1A1 inh | HPGD block | ALOX12 inhib | LMNA splice mod | PNC inhibitor
CCNCCNC(=O)c1c(O)c2ccccc2n(CC)c1=O | -1% | -9% | -8% | 2% | 18
CC1(C(=O)N/N=C/c2ccc([N+](=O)[O-])o2)CC1(Br)Br (stereo unspecified) | -8% | -5% | -4% | ? | ?
CC(=O)n1cc([C@@H]2C=C(C(=O)N3CCN(Cc4ccccc4)CC3)O[C@H](OCc3ccc(CO)cc3)C2)c2ccccc21 | 16µM* | . | . | . | .
O=C(C[n+]1cccc(NC(=O)c2ccccc2)c1)c1cccc([N+](=O)[O-])c1 | 9.5µM* | . | . | . | .
COc1ccc(NC(=O)CSc2nnc(-c3cccs3)o2)cc1 | . | . | . | 15%[46 µM] | .
O=C(COc1ccc(F)cc1)NNC(=O)c1cc2ccccc2oc1=O | -5% | -16% | -1% | -1% | -88*
Cc1ccc(NC2=C(N3CCCCC3)C(=O)c3ccccc3C2=O)cc1 | 7% | . | -13% | 28% | 13
O=C(O)CNC(=O)c1nc(-c2ccccc2)n(-c2ccccc2)n1 | ? | -7% | -3% | ? | ?
CCOC(=O)C1=C(C)OC(N)=C(C#N)C1c1ccccc1 (stereo unspecified) | 22µM* | . | . | . | .
CC(C)(C)c1ccc(C(=O)N2CCC(C(=O)NCCC3=CCCCC3)CC2)cc1 | 10µM* | 1% | 1% | 25% | 71
C/C(Cl)=C\Cn1c(O)c(N=NC(N)=S)c2cc(Br)ccc21 | 0.45µM* | . | . | ? | .
CCOC(=O)C1CCN(c2c(NCc3ccc(C(=O)NC4CCCC4)cc3)c(=O)c2=O)CC1 | -10% | 2µM* | -3% | -3% | -13
O=C(NC(=S)Nc1ccccc1N1CCCC1)c1ccc(F)cc1 | 7.5µM* | . | . | . | .
O=C(Nc1ccc2c(c1)CCC2)c1ccc(Br)o1 | -9% | -24% | 8% | -10% | ?
COC(=O)c1nn(-c2ccc(OC)cc2)c(=O)cc1NN | -10% | . | . | . | .
COCCNC(=O)c1ccc2c(=O)n(Cc3ccco3)c(SCC(=O)NC3CCCC3)nc2c1 | 7.9µM* | -23% | 9% | 12% | 64
CCOC(=O)c1c(-c2cccs2)csc1NC(=O)CSc1ncn[nH]1 | 20µM* | ? | 4% | -9% | ?
FC(F)(F)c1ccc(C2[C@H]3CN(CC4CCCCC4)[C@H](c4ccccc4)C34CC2(c2ccccc2)C4)cc1 (stereo partly specified) | -9% | -10% | -5% | . | .
Cc1ccc(-c2csc3ncnc(N4CCN(C(=O)c5ccccc5)CC4)c23)cc1 | 13µM* | -15% | -10% | ? | ?
COCCCNC(=O)CSc1nc2cc3c(cc2c(=O)n1CCCCCC(=O)NCc1ccc(OC)cc1)OCO3 | . | . | . | 0%[46 µM] | .
CCOc1ccc(C(=O)c2ccc(O)c(O)c2O)cc1 | 9.5µM* | ? | -25% | -7% | .

Compound activity (PubChem)
